Hit rate of the full screen: of about 390,000 compounds, about 1,400 (0.36%) were called active. A call without a number means that no potency is given here. Inconclusive results (about 2%) are left out. Calls come from the whole dose curve; as a rule, active = well fitted inhibition curve with a large enough effect; inconclusive = small, poorly fitted or top-dose-only effect; inactive = no such curve, though single readings can be large or run the other way. For the sample, actives were picked, then their nearest neighbours and some compounds at random.
Biological target: Flap endonuclease 1 (Homo sapiens) (UniProt P39748)
Experiment: qHTS Assay for the Inhibitors of Human Flap endonuclease 1 (FEN1). Note: nearly all actives have a fitted effect of over 65% in size.
Settings: Recombinant FEN1 flap cleavage, fluorescence, 15 min; series mostly up to 114 µM
Summary of the method: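 FEN1 at 10 nM, compound pretreatment for 15 min (room temperature), 50 nM final substrate to initiate; endpoint reads at 0 and 15 min; DMSO-only plates used as vehicle background.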
Potency is the fitted concentration of half-maximal effect.

Flap endonuclease 1 (Homo sapiens), sequence (P39748 whole entry, looked up): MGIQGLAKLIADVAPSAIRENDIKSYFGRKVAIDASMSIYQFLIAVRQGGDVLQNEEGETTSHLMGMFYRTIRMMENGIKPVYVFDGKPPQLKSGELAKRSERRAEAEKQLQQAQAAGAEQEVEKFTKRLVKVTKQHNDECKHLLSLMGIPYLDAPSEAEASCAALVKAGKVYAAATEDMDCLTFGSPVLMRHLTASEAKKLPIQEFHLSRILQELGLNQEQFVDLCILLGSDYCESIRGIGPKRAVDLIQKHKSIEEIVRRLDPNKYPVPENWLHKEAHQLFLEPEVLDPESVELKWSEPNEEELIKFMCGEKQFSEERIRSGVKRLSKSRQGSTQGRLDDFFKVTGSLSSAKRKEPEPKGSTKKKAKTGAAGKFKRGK

Question: For `CC(C)(C)OC(=O)N(Cc1ccco1)S(=O)(=O)c1ccccc1Br`, which Potency is on record?
Answer: inactive

Question: `CSc1n[nH]c(-c2ccco2)n1` was tested. Which Potency did it give?
Answer: inactive

Question: With `COc1cccc(/C=N/Nc2ccc(S(=O)(=O)Nc3ccccc3C(=O)O)cc2[N+](=O)[O-])c1O` as the molecule, how does the Potency read?
Answer: 79.4 µM (active)

Question: With `Cc1cc(-c2n[nH]c(=S)n2/N=C/C(Br)=C/c2ccccc2)n[nH]1` as the molecule, how does the Potency read?
Answer: inactive

Question: How did the Potency turn out when `CC(C)(C)n1ncc2c(=O)n(Cc3c(Cl)cccc3Br)cnc21` was run?
Answer: inactive

Question: With `CC1(C)C=Cc2c(ccc(C(=O)/C=C/c3ccccc3)c2O)O1` as the molecule, how does the Potency read?
Answer: inactive

Question: `C=CCNC(=O)c1ccc2nc(-c3ccco3)c(-c3ccco3)nc2c1` was tested. Which Potency did it give?
Answer: inactive

Question: With `Oc1ccc(Cl)cc1C1C=C(c2ccc3c(c2)OCO3)NC(c2ccc(F)c(Br)c2)N1` (stereo not drawn) as the molecule, how does the Potency read?
Answer: inactive

Question: Which Potency does the source give for `COc1cc2nc(Cl)nc(NC3CC3)c2cc1OC` here?
Answer: inactive

Question: `CCOc1cccc(/C=N/N2C(=O)CSC2=S)c1O` was tested. Which Potency did it give?
Answer: inactive

Question: How did the Potency turn out when `O=C(NNC(=O)c1ccccc1O)c1ccccc1O` was run?
Answer: inactive

Question: `Nc1ccccc1SC(C[N+](=O)[O-])c1ccccc1` (stereo not drawn) was tested. Which Potency did it give?
Answer: 15.8 µM (active)

Question: For `O=C(O)C(c1ccccc1)N1C(=O)/C(=C\c2ccc(-c3cccc(Cl)c3)o2)SC1=S` (stereo not drawn), which Potency is on record?
Answer: 17.8 µM (active)

Question: Which Potency does the source give for `OC(Cc1ccc2ccccc2n1)c1ccc(Cl)c(Cl)c1` (stereo not drawn) here?
Answer: inactive

Question: `C#CCOCCOCCOCCNc1nc(N2CCN(C(=O)CCCCCCCCCCNC(=O)Cn3cc(CCCCCN)nn3)CC2)nc(N2CCN(C(=O)CCCCCCCCCCNC(=O)[C@H](CO)n3cc(CCCSC)nn3)CC2)n1` was tested. Which Potency did it give?
Answer: 39.8 µM (active)

Question: For `SCc1nc2ccc(Cl)cc2[nH]1`, which Potency is on record?
Answer: inactive

Question: `Cc1csc(NCC(=O)c2c[nH]c3ccccc23)n1` was tested. Which Potency did it give?
Answer: inactive

Question: Which Potency does the source give for `CN(C)c1ccc(/C=C2\C=Cc3ccccc32)cc1Br` here?
Answer: inactive

Question: How did the Potency turn out when `COc1ccc(Cl)cc1NC(=O)CCn1c(=O)c2cccn2c2ccccc21` was run?
Answer: inactive

Question: `CCOc1nc(NCCN2CCOCC2)nc(Nc2ccc(C)cc2)n1` was tested. Which Potency did it give?
Answer: inactive

Question: How did the Potency turn out when `O=C1CSC(=S)N1/N=C/c1ccc(O)c([N+](=O)[O-])c1` was run?
Answer: 28.2 µM (active)

Question: With `COc1ccc2[nH]c3c(C)c4cc[n+](C)cc4c(C)c3c2c1` as the molecule, how does the Potency read?
Answer: 2.24 µM (active)

Question: `O=C(Nc1ccccc1)c1ccccc1OCc1ccccc1` was tested. Which Potency did it give?
Answer: inactive

Question: `Clc1cccc[n+]1CCCC[n+]1ccccc1Cl` was tested. Which Potency did it give?
Answer: 79.4 µM (active)

Question: How did the Potency turn out when `CCCCC(CCCC)c1ccc(C=Nc2ccc(/C=C/c3ccnc4ccccc34)cc2)cc1` was run?
Answer: inactive

Question: `COc1ccc(NC(=O)CN2C(=O)C(c3ccccc3)=NC23CCCCCC3)cc1OC` was tested. Which Potency did it give?
Answer: inactive

Question: `Cc1ccc(Nc2nnc(-c3ccc(C)c(S(=O)(=O)N4CCCCC4)c3)c3ccccc23)cc1` was tested. Which Potency did it give?
Answer: inactive

Question: Which Potency does the source give for `CN(C)c1ccc(/C=C/c2c3ccccc3nc3ccccc23)cc1` here?
Answer: inactive
